Screens from PubChem.
A selection: hits, their analogues and other compounds. The true share with any hit is near 18%.
TDP1 cell noCPT – qHTS for Inhibitors of human tyrosyl-DNA phosphodiesterase 1 (TDP1): qHTS in cells in absence of CPT | DT40 Tdp1-/- hTDP1 cells, no CPT, ATP luminescence, 48 h | Potency, µM (doses to about 46.2 µM), without a hit: top-dose activity change, negative = growth inhibition, usual class: inhibitors | hit rate 15% among 420,000 | AID 686978, 2013; note: potency is the fitted concentration of half-maximal effect; nearly all actives have a fitted effect of over 55% in size
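Cells were dispensed at 400 per well, compounds added by pin tool, plates incubated ≥48 hr at 37 °C, then CellTiter-Glo added for 30 min at room temperature before luminescence reading. Line: DT40 Tdp1-/- complemented with hTDP1; camptothecin omitted.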
TDP1 cell CPT – DT40-hTDP1 cell growth loss with CPT | hit rate 12% among 420,000 | chicken DT40 Tdp1-/-;hTDP1 cells + 20 nM CPT, ATP luminescence, 48 h | Potency, µM (top dose mostly 46.2 µM), inactives show at the top dose activity change, negative = growth inhibition, hits mostly inhibitors; note: potency is the fitted concentration of half-maximal effect; nearly all actives have a fitted effect of over 55% in size
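Chicken DT40 Tdp1-/- cells complemented with human TDP1, 400 cells/well, exposed to compounds plus 20 nM camptothecin for at least 48 h at 37 C; viability read as ATP content by CellTiter-Glo luminescence.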
IL1B secr inh – inflammasome signaling inhibition, IL-1 beta readout. THP-1 LPS/ATP IL-1B secretion, AlphaLISA, 16 h; hits give low values. activity change, % at 57.5 µM. hit rate 4.7% among 360,000; in the data active = activity change below about -50%; inconclusive = mostly about -30% to -49%
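THP-1 cells pretreated 1 hr with compounds (up to 57.5 uM final), then stimulated with LPS (250 ng/mL final) plus ATP (1.25 mM final); secreted IL-1B measured by AlphaLISA after 16 hr, decreased signal indicating inhibition.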
Six1-Eya2 inh – blocks human Six1 binding to Eya2 | Q15475+O00167 | hit rate 0.56% among 360,000 | activity change, % (no concentration beside the values) | AlphaScreen GST-Six1/His-Eya2 binding, biochemical; hits give low values; in the data active = activity change below about -65%; inconclusive = mostly about -30% to -63%
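AlphaScreen with GST-Six1 and His-Eya2 (5X mix: 250 nM and 500 nM), glutathione donor and nickel acceptor beads; buffer 50 mM Tris pH 8.0, 300 mM NaCl, 1 mM TCEP; 1 h at 37 C in the dark.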
TDP1 inh – TDP1 (human) enzyme inhibition | Q9NUW8 | Potency, µM (doses to about 130 µM), inactives show at the top dose activity change, negative = inhibition, most hits filed as inhibitors | recombinant TDP1, AlphaScreen DNA substrate cleavage | hit rate 0.28% among 350,000; note: potency is the fitted concentration of half-maximal effect; nearly all actives have a fitted effect of over 40% in size
Target sequence (Q9NUW8 whole entry, looked up): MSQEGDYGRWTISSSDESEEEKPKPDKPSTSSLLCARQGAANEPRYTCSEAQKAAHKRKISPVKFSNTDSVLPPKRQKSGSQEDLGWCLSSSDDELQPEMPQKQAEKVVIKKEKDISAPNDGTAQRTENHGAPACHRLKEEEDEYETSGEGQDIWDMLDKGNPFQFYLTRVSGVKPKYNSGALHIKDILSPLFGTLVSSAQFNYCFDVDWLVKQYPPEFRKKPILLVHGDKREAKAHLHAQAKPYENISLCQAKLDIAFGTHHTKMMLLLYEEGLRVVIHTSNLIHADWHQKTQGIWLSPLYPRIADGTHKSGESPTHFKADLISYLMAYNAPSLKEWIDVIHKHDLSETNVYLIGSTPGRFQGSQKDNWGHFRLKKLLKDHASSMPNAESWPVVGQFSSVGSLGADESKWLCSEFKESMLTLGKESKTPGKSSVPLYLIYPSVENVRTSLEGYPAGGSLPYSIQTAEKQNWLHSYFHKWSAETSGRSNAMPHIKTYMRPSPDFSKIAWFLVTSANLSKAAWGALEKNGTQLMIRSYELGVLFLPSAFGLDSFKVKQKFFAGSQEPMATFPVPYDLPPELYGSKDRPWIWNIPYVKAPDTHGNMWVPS
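Steps: enzyme plus compound, 15 min RT; add biotin/phosphotyrosine-FITC oligonucleotide (15 nM final), react 5 min; add donor/acceptor beads (10 ug/ml final), 10 min; read AlphaScreen. Tdp1 at 1 nM final.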
CtBP-E1A inh – inhibitors of CtBP/E1A interaction | activity change, % (test concentration not listed) | AID 651724 | AlphaScreen GST-E1A/His-CtBP binding, 1536-well; hits give low values | hit rate 0.49% among 340,000; in the data active = activity change below about -65%; inconclusive = mostly about -30% to -63%
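In 5 uL wells, 23 nL compound meets equimolar GST-E1A and His-CtBP (5X stock 125 nM each) for 2 h, 37 °C. Beads (5X, 50 ug/mL) then 1 h, 37 °C, dark.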
* marks the source's active call; other numbers are inactive results; ? = inconclusive; nt = not tested or not shown; [ ] = remark or other dose. Unless noted, calls come from the whole dose curve; as a rule, active = well fitted curve in the direction sought with a large enough effect; inconclusive = small, poorly fitted or top-dose-only effect, or another doubt; inactive = no such curve, though single readings can be large; an effect the other way counts as inactive or inconclusive. % is set by controls: 0 for no effect and ±100 for the full control effect.

SMILES	TDP1 cell noCPT	TDP1 cell CPT	IL1B secr inh	Six1-Eya2 inh	TDP1 inh	CtBP-E1A inh
CCCCCCCCCCCC(=O)OC[C@@H](O)C1OC[C@H](O)[C@H]1O (stereo partly drawn)	-15%	7%	nt	nt	nt	nt
Cc1cc(Nc2ccc(Cl)cc2)n2ncnc2n1	9%	-4%	-11	-5	3%	0
CC1SCC(=O)N(CC(=O)NCCc2ccccc2)C1=O (stereo not drawn)	0%	2%	-3	6	0%	4
CCc1ccc(C(=O)c2cn(CC(=O)Nc3ccc(F)c(F)c3)c3cc(OC)c(OC)cc3c2=O)cc1	16µM*	21µM*	nt	nt	4%	nt
CCCC(=O)N1c2nc(C(C)C)nn2C2(CCCCC2)[C@@H]2CCCC[C@@H]21	9.2µM*	10µM*	nt	nt	2%	nt
CCCCCCCNC(=O)C1(CC2CC(c3ccc(Cl)cc3)=NO2)CCN(C(=O)c2ccccc2)CC1 (stereo not drawn)	?	?	?	3	nt	6
Cc1nn(C)c(C(=O)N/N=C/c2ccc(Br)cc2)c1Cl	-17%	0%	-1	-11	0%	1
Fc1cccc(Cc2noc(CN3CCN(C4CCc5ccccc5C4)CC3)n2)c1 (stereo not drawn)	?	?	23	-16	1%	-8
CCc1ccc(C2NC(=S)NC3=C2C(=O)N(c2ccccc2OC)C(c2ccc(CC)cc2)N3)cc1 (stereo not drawn)	18µM*	16µM*	-79*	-4	1%	-14
CCN(CCCNC(=O)CNC(=O)c1nn(-c2ccc(OC)c(OC)c2)c(=O)c2ccccc12)c1ccccc1	18µM*	?	?	-9	10%	-10
CC(C)N(C)C1CCN(S(=O)(=O)c2ccc(-c3ccc(=O)[nH]n3)s2)CC1	-1%	1%	14	3	8%	-8
Cc1cc(Cl)cc(C)c1OCCCCCn1ccnc1	?	18µM*	-91*	-16	7%	4
O=C1C(=Cc2ccncc2)CCCc2ccccc21	21µM*	23µM*	?	7	nt	-3
NC(=O)c1oc2ccccc2c1NC(=O)c1ccc(F)cc1	-15%	-7%	3	-5	2%	-7
Cc1ccc(NC(=O)c2cccc(N3C(=O)C4C5C=CC(C5)C4C3=O)c2)cc1C (stereo not drawn)	21µM*	23µM*	-23	2	0%	6
Cc1cccc(N2CCN(S(=O)(=O)c3ccc4c(c3)CC(C)N4C(=O)C3CC3)CC2)c1C (stereo not drawn)	23µM*	?	-4	-12	2%	nt
CCCCn1c(-c2ccc(Cl)c(Cl)c2)nc2cc3[nH]c(=O)c(C(C)C)nc3cc21	?	?	35	31	nt	-1
O=S(=O)(NCCc1ccccc1)c1cnc(Cl)c(Br)c1	-13%	-12%	-90*	4	2%	14
Cn1cc(/C=C2/SC(=O)N(c3ccccc3)C2=O)c2ccccc21	-27%	-7%	4	15	0%	-3
CCN(CC)CC(=O)c1c(N)n(Cc2ccccc2)c(=O)n(C)c1=O	1%	6%	-9	-12	1%	3
CCc1ccc(C2CC(=O)c3c([nH]c(C(=O)OCC4CCCCC4)c3C)C2)cc1 (stereo not drawn)	?	-25%	nt	nt	0%	nt
CC1CC(OCC(O)CN2CCCCC2C)CC(C)(C)C1 (stereo not drawn)	-28%	-1%	-7	-17	nt	-8
Cc1nc(-c2c(C(F)(F)F)noc2-c2ccc(O)cc2O)cs1	?	?	0	-10	2%	-10
O=C1NC(=O)/C(=C/c2ccc(-c3cccc([N+](=O)[O-])c3)o2)S1	?	16µM*	-10	?	nt	?
COc1ccc(NC(=O)c2c(C)oc3ccc(O)c(CN4CCN(C)CC4)c23)cc1Cl	18µM*	16µM*	nt	nt	7%	nt
COc1cc(/C=C(\C#N)c2nc3ccccc3[nH]2)ccc1OCc1ccccc1F	-27%	?	nt	nt	5%[12.3 µM]	nt
